From PubChem BioAssay AID686978 (National Center for Advancing Translational Sciences (NCATS), 2013)
Screen size: about 420,000 compounds; about 64,000 (15%) were called active. Roughly 27% stayed inconclusive and do not appear here. Not all results are given here. Values without a mark were called inactive. Calls follow the shape of the dose curve; as a rule, active = well fitted inhibition curve with a large enough effect; inconclusive = small, poorly fitted or top-dose-only effect; inactive = flat fitted curve, though single readings scatter.
% is scaled to controls: 0 for no effect and ±100 for the full control effect; potency is read from the fitted curve at half-maximal effect.

Assay: qHTS for Inhibitors of human tyrosyl-DNA phosphodiesterase 1 (TDP1): qHTS in cells in absence of CPT; also: nearly all actives have a fitted effect of over 55% in size
Details: DT40 Tdp1-/- hTDP1 cells, no CPT, ATP luminescence, 48 h; activity change, negative = growth inhibition: at 46.2 µM (top of the series)
In short: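 Growth of hTDP1-complemented DT40 Tdp1-knockout cells is measured by ATP luminescence after at least 48 hr compound exposure at 37 °C, with DMSO substituting for the 20 nM CPT used in the parallel screen.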
With `Cc1ccc(Cl)cc1N1CCN(C(=O)c2cnc3c(-c4ccc(F)cc4)c(C)nn3c2C)CC1` the “activity change, negative = growth inhibition” value was -17.5%. With `O=C(COC(=O)c1ccccc1Br)Nc1nnc(-c2ccccc2)o1` the “activity change, negative = growth inhibition” value was -7.07%. In the case of `CC1=NN(c2ccc(Cl)c(C(=O)O)c2)C(=O)/C1=C/c1ccc(-c2ccccc2[N+](=O)[O-])o1`, the “activity change, negative = growth inhibition” value is reported as 2.39%. For `CC(=O)NCCNC(=O)c1cc(-c2cccc3ccccc23)nc2ccccc12`, the “activity change, negative = growth inhibition” value was 9.72%. In the case of `CCOC(=O)c1ccc(NC(=O)c2c(NCc3cccs3)sc3c2CCCC3)cc1`, the Potency is reported as 20.6 µM (active). In the case of `CC1Oc2ccccc2N(Cc2cccnc2)C1=O` (stereo not given), the “activity change, negative = growth inhibition” value is reported as -1.68%. With `CN(C1CCS(=O)(=O)C1)S(=O)(=O)c1ccc2ccccc2c1` (stereo not given) the “activity change, negative = growth inhibition” value was -18.1%. For `COc1ccc(CC(=O)NCc2nnc(SCC(=O)Nc3nccs3)n2C)cc1`, the “activity change, negative = growth inhibition” value was 14.7%. For `CSc1nc2nc(-c3cccc(C(F)(F)F)c3)ccn2n1`, the “activity change, negative = growth inhibition” value was -24.8%. With `Cc1nn(CC(=O)NCCc2ccccc2)c(=O)c2cc3occc3n12` the “activity change, negative = growth inhibition” value was 30.7%. With `Cc1ccc(C(=O)N/C(=C/c2cccs2)C(=O)N2CCCCC2)cc1` the “activity change, negative = growth inhibition” value was -18.2%. For `C/C(=N\N(C)C)c1ccc(OCCOc2ccc([N+](=O)[O-])cc2)cc1`, the Potency was 25.9 µM (active). With `Oc1ccc(-c2cccc(-c3ccc(O)cc3)c2)cc1` the “activity change, negative = growth inhibition” value was 6.67%. With `CCc1nn(CC(=O)N2CCN(c3cccc(C(F)(F)F)c3)CC2)c(=O)c2cc3occc3n12` the “activity change, negative = growth inhibition” value was -10.6%. With `CC(NC(=O)c1cc2c(=O)n3ccccc3nc2n(C(C)C)c1=N)c1ccccc1` (stereo not given) the Potency was 18.4 µM (active). For `Cc1cccc(OCCSc2nc3ccc(NC(=O)COc4ccccc4C)cc3s2)c1`, the “activity change, negative = growth inhibition” value was -16.9%. For `COc1cc(NS(=O)(=O)c2ccccc2)ccc1-n1nc(C)cc1C`, the “activity change, negative = growth inhibition” value was -20%. For `NC(=O)c1sc2nc3c(c(-c4ccccc4)c2c1N)CCC3`, the Potency was 13 µM (active). With `CC(=O)c1ccc(NC(=O)N[C@@H](Cc2ccccc2)C(=O)O)cc1` the “activity change, negative = growth inhibition” value was -2.61%. In the case of `CC1=C(C(N)=O)C(c2ccc(F)cc2)n2nc(CCCO)nc2N1` (stereo not given), the “activity change, negative = growth inhibition” value is reported as 4.07%. In the case of `NNc1cccc(C=Cc2ccccc2)cc1=O`, the Potency is reported as 1.64 µM (active). With `Nc1ncc(CN2CCCC(C(=O)Nc3ccc(-c4ccco4)cc3)C2)cn1` (stereo not given) the “activity change, negative = growth inhibition” value was 2.56%. In the case of `CC(C)CNC(=S)NNC(=O)c1nn(C)cc1Cl`, the “activity change, negative = growth inhibition” value is reported as -16.3%. For `Cc1ccc(NC(=O)C2CC2c2ccccc2)cc1` (stereo not given), the “activity change, negative = growth inhibition” value was 2.36%. In the case of `CC1(C)CN(CCc2ccccc2)C(=O)[C@H]1CC(=O)Nc1ccc(Br)cc1`, the “activity change, negative = growth inhibition” value is reported as -22%. In the case of `CC(C)C(NS(=O)(=O)c1cccs1)C(=O)Nc1nc(C(C)(C)C)cs1` (stereo not given), the Potency is reported as 23.1 µM (active). With `O=C1NC(c2ccccc2)=NC1(Nc1ccccn1)C(F)(F)F` (stereo not given) the “activity change, negative = growth inhibition” value was -0.592%. For `CCOC(=O)C1CCN(C(=O)Nc2ccc(Cl)cc2)CC1`, the “activity change, negative = growth inhibition” value was -21.3%. With `c1ccc(-c2cnc(CN3CCN(c4ccccc4)CC3)o2)cc1` the “activity change, negative = growth inhibition” value was -4.06%. In the case of `COc1ccc(C(=O)NC(C)c2nccs2)cc1OC1CCN(C(C)C)CC1` (stereo not given), the “activity change, negative = growth inhibition” value is reported as 13.2%. For `CCOC(=O)C1=C(O)CSC1=Nc1cccc(Cl)c1`, the “activity change, negative = growth inhibition” value was 0.713%. In the case of `Cc1cc(N2C(=O)c3ccc(C(=O)NCc4ccccc4)cc3C2=O)no1`, the “activity change, negative = growth inhibition” value is reported as 0.0239%. For `CCCCOc1ccc(-c2ncc(C(=O)OCC)c(N)n2)cc1`, the “activity change, negative = growth inhibition” value was -18.9%. In the case of `O=C(CCCn1c(=O)c2sccc2n(CC(=O)NCC2CCCO2)c1=O)NCc1ccco1` (stereo not given), the “activity change, negative = growth inhibition” value is reported as -2.99%. In the case of `COc1cccc(-c2cnc(OC(C)(C)C)nc2OC(C)(C)C)c1`, the “activity change, negative = growth inhibition” value is reported as -27.7%. With `Cc1ccc(N2C(=O)CC(NCc3ccc4c(c3)OCO4)C2=O)cc1Cl` (stereo not given) the “activity change, negative = growth inhibition” value was -4.98%. For `O=C(NCc1ccco1)/C(=C\c1cccc([N+](=O)[O-])c1)NC(=O)c1ccco1`, the “activity change, negative = growth inhibition” value was 17.9%. With `Cc1cc(CNC(=O)C2CCC(=O)N(CCc3ccc(Cl)cc3)C2)no1` (stereo not given) the “activity change, negative = growth inhibition” value was -5.14%. In the case of `COc1ccc(S(=O)(=O)NC(C)C(=O)Nc2cccc([N+](=O)[O-])c2)cc1` (stereo not given), the “activity change, negative = growth inhibition” value is reported as -25.6%. For `Cc1c(Cl)cccc1NC(=O)[C@@]1(CC(=O)O)CC(/C=C/c2ccccc2)=NO1`, the “activity change, negative = growth inhibition” value was -3.3%. For `COc1cc(Nc2nc(-c3ccc(OC)c(OC)c3)nc3ccccc23)cc(OC)c1`, the Potency was 2.06 µM (active). For `CCC(=O)NC(NCC1CCCO1)C(Cl)(Cl)Cl` (stereo not given), the “activity change, negative = growth inhibition” value was -1.9%. With `CC1C(=O)Nc2ccc(S(=O)(=O)N3CCN(c4ccccc4F)CC3)cc2NC1=O` (stereo not given) the Potency was 20.6 µM (active). With `Cc1cccc(C)c1N1CCN(S(=O)(=O)N2CCOCC2)CC1` the “activity change, negative = growth inhibition” value was -27.9%. In the case of `CCCNC(=O)C[C@@H]1CC[C@@H]2[C@H](COC[C@H](O)CN2C(=O)c2cc(Cl)cc(Cl)c2)O1`, the “activity change, negative = growth inhibition” value is reported as 3.86%. For `OCCC1CN(Cc2cnc(-c3ccccc3)s2)CCN1CCc1ccccc1` (stereo not given), the Potency was 8.2 µM (active). For `Cc1ccc(NC(=O)CSc2sc3c(O)cc(=O)[nH]c3c2C#N)cc1C`, the “activity change, negative = growth inhibition” value was 0.436%. For `Cc1cc2nc(-c3ccco3)c(Cc3cccc(F)c3)n2c(C)c1Br`, the Potency was 16.4 µM (active). In the case of `Nc1nc(SCC(=O)NCCN2CCOCC2)nc2sc3c(c12)CCC3`, the “activity change, negative = growth inhibition” value is reported as -0.71%. In the case of `COc1ccc(C(=O)NN2C(=O)C3C(c4ccccc4)C=CC(c4ccccc4)C3C2=O)cc1` (stereo not given), the “activity change, negative = growth inhibition” value is reported as -11.1%.
